Consider five compounds from PubChem BioAssay.

Assay [1] relates to Wnt5a (protein binding on small-molecule microarray). Kind of assay: small molecules binding Wnt5a protein – biophysical, small-molecule microarray, 635/667 nm fluorescence, primary screen (AID 1142).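 Also: fluorescence read at 667 nm with signal to noise per printed feature.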 The conditions noted are these: 635 nm fluorescence, higher = more signal.
A short description of assay [2]: ATP-based viability of Huh7 replicon cells – cell-based, CellTiter-Glo luminescence, basal, 48 h, cytotoxicity control for HCV replication inhibitor project, primary screen (AID 1143).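 Also: Huh7 hepatoma cells carrying a hepatitis C replication reporter with no stimulus; test concentration not given here.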 The conditions noted are these: higher = more signal, called active from +8 up or from −8 down. In general terms: A replicon is a self-replicating genome or part of one, used to study replication in cells.

Assay [3] in a line: Pseudomonas biofilm growth suppression – PAO1 strain, BacTiter-Glo luminescence, LB-PBS, primary screen (AID 1144). The conditions noted are these: P. aeruginosa PAO1 biofilm, 12 h, higher = more signal.
Assay [4] can be described thus: basal CRE-LacZ reporter activity in PC12 – cell-based, unstimulated, primary screen (AID 1145). The conditions noted are these: no forskolin, luminescence, 4.5 h, higher = more signal, called active from +8 up or from −8 down.
Assay [5] can be described thus: forskolin-driven CRE-LacZ activity in PC12 – cell-based, CRE-LacZ reporter, forskolin-stimulated, primary screen (AID 1146).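 Also: PC12 cells with 6xCRE LacZ reporter stimulated by forskolin 10 µM; beta-galactosidase reporter signal reflecting CREB driven transcription.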 The conditions noted are these: luminescence, 4.5 h, higher = more signal, called active from +8 up or from −8 down.
For assay [6], the target named is Streptavidin (Streptomyces avidinii) (UniProt P22629). Kind of assay: compounds binding control protein streptavidin – biophysical, small-molecule microarray, 635/667 nm fluorescence, artefact control for SMM compound annotation, primary screen (AID 1147).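 Also: signal reflects streptavidin binding to arrayed compounds as a control protein.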 The conditions noted are these: higher = more signal.
Assay [7] is described as follows: probe aInhba binding on compound microarray – biochemical, small-molecule microarray, 635/667 nm fluorescence, primary screen (AID 1148).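 Also: score merges 667nm spot fluorescence with signal-to-noise for antibody binding to printed compounds.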 The conditions noted are these: higher = more signal.
Assay [8] deals with Torsin-1A (Homo sapiens) (UniProt O14656). Kind of assay: TOR1A wild-type binding on microarray – cell lysate, small-molecule microarray, lysate, 635/667 nm, primary screen (AID 1149). The conditions noted are these: COS7 hTOR1A-WT lysate, 635 nm fluorescence, higher = more signal.
Assay [9] has the same target. Kind of assay: torsin A mutant lysate binding on microarrays – cell lysate, small-molecule microarray, COS7 lysate, 635/667 nm fluorescence, primary screen (AID 1150).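 Also: score pools 667 nm emission and signal to noise measuring lysate protein binding.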 The conditions noted are these: COS7 hTOR1A mutant lysate, 635 nm fluorescence, higher = more signal.
The subject of assay [10] is Sonic hedgehog protein (Shh). Kind of assay: Sonic hedgehog microarray binding compounds – biochemical, small-molecule microarray, 635/667 nm fluorescence, primary screen (AID 1151).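 Also: Shh protein binding to compounds spotted on small-molecule microarray slides; score combines spot fluorescence intensity with signal-to-noise across triplicate slides.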 The conditions noted are these: 635 nm fluorescence, higher = more signal.
Assay [11] is described as follows: optical density shifts of acrAB sulA E. coli – strain DRC41, OD650, 48 h, E. coli filamentation inducer project, primary screen (AID 1152).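 Also: E. coli MC1000 strain DRC41 lacking acrAB efflux pump and sulA.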 The conditions noted are these: higher = more signal, called active from +8 up or from −8 down.
Assay [12] can be described thus: probe aLefty1 binding on compound microarray – biochemical, small-molecule microarray, 635/667 nm fluorescence, primary screen (AID 1153).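 Also: score merges spot fluorescence with signal-to-noise ratio from the scanned slide images.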 The conditions noted are these: higher = more signal.
Assay [13] is described as follows: plasmodial surface anion channel blockers, osmotic lysis – cell-based, P. falciparum Indochina, OD700, 1 h, primary screen (AID 1154). The conditions noted are these: P. falciparum Indochina infected RBC osmotic lysis, higher = more signal, called active from +8 up or from −8 down.
A short description of assay [14]: plasmodial surface anion channel blockers, osmotic lysis – cell-based, P. falciparum Indochina, OD700, 2 h, primary screen (AID 1155).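 Also: lysis reports solute entry through the parasite surface anion channel PSAC.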 The conditions noted are these: P. falciparum Indochina infected erythrocytes, higher = more signal, called active from +8 up or from −8 down.
Assay [15] is described as follows: changes in parasitized red cell lysis, either direction – P. falciparum Indochina, OD700, 3 h, PSAC antagonist project, primary screen (AID 1156). The conditions noted are these: P. falciparum-infected erythrocytes, osmotic lysis, higher = more signal, called active from +8 up or from −8 down.
Assay [16] can be described thus: plasmodial surface anion channel blockers, osmotic lysis – cell-based, P. falciparum Indochina, OD700, 18 h, primary screen (AID 1157). The conditions noted are these: P. falciparum Indochina infected erythrocytes, osmotic lysis OD700, 18 h; higher = more signal, called active from +8 up or from −8 down.
Assay [17] in a line: S6 kinase pathway phospho-S6 level changes – cell-based, A549, cytoblot, luminescence, serum-stimulated, primary screen (AID 1158).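 Also: serum-stimulated A549 lung adenocarcinoma cells; signal is phosphorylated S6 detected by cytoblot immunostaining with HRP secondary.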 The conditions noted are these: 5 h, higher = more signal.
Assay [18] deals with NADPH oxidase 2 (Homo sapiens) (UniProt P04839). Kind of assay: compounds shifting NOX2 Amplex Red fluorescence – cell-based, HEK293-NOX2, PMA-stimulated, NOX inhibitor project, primary screen (AID 1159). Also: test concentration not given here. The conditions noted are these: 45 min, higher = more signal, called active from +8 up or from −8 down.
In assay [19] the target is NADPH oxidase 4 (Homo sapiens) (UniProt Q9NPH5). Kind of assay: compounds shifting NOX4 Amplex Red fluorescence – cell-based, HEK293-NOX4, tetracycline-induced, NOX inhibitor project, primary screen (AID 1160). The conditions noted are these: HEK293-NOX4, Amplex Red H2O2 fluorescence, 45 min; higher = more signal, called active from +8 up or from −8 down.
The target in assay [20] is NADPH oxidase 5 (Homo sapiens) (UniProt Q96PH1). Kind of assay: compounds shifting NOX5 Amplex Red fluorescence – cell-based, HEK293-NOX5, NOX inhibitor project, primary screen (AID 1161). The conditions noted are these: HEK293-NOX5, ionomycin, 45 min, higher = more signal.

Active and inactive are the calls of the source. Unless noted, no rule for the calls is given here.

NADPH oxidase 4 (Homo sapiens), sequence (Q9NPH5 whole entry, looked up): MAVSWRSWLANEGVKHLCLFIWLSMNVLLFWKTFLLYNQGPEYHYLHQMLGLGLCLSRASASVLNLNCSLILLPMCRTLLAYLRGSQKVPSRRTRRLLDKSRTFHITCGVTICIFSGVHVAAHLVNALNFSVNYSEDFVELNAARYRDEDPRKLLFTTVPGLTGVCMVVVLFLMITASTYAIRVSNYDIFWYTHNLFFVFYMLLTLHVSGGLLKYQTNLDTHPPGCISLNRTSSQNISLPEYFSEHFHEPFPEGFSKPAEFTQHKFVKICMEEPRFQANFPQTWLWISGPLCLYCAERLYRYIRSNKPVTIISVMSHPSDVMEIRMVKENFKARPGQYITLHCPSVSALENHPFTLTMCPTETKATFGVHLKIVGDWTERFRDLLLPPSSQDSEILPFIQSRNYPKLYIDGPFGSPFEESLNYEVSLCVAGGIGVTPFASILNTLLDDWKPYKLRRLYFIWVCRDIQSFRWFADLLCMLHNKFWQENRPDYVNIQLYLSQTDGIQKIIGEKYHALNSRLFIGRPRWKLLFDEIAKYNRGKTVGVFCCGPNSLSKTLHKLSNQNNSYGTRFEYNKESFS
Torsin-1A (Homo sapiens), sequence (O14656 whole entry, looked up): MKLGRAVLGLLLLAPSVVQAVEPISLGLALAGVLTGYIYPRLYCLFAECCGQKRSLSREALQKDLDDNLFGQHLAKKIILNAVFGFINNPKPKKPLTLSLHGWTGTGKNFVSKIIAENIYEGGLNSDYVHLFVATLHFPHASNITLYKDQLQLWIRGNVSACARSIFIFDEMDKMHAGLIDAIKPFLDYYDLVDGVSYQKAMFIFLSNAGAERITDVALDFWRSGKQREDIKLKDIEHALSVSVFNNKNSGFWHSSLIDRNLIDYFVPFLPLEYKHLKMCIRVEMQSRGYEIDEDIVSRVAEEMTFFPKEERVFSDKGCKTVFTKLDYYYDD
NADPH oxidase 5 (Homo sapiens), sequence (Q96PH1 whole entry, looked up): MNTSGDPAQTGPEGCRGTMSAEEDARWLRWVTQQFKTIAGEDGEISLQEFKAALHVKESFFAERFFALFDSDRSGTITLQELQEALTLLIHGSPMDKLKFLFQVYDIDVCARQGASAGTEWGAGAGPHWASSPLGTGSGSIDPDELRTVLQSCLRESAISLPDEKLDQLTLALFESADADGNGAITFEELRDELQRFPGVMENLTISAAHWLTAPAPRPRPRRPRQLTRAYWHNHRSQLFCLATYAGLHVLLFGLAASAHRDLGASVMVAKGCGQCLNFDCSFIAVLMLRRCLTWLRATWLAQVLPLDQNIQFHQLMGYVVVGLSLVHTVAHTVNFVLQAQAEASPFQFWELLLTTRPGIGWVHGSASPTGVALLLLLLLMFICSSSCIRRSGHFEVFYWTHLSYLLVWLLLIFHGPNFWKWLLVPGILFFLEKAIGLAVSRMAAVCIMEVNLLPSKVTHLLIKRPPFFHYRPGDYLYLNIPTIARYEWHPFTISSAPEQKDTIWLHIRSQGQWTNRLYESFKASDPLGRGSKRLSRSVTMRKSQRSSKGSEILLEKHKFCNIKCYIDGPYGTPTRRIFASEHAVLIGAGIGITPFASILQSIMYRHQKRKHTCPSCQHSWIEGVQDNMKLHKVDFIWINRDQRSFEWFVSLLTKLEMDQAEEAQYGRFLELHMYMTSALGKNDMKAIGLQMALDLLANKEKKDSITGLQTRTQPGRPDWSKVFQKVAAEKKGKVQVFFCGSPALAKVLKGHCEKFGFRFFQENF
NADPH oxidase 2 (Homo sapiens), sequence (P04839 whole entry, looked up): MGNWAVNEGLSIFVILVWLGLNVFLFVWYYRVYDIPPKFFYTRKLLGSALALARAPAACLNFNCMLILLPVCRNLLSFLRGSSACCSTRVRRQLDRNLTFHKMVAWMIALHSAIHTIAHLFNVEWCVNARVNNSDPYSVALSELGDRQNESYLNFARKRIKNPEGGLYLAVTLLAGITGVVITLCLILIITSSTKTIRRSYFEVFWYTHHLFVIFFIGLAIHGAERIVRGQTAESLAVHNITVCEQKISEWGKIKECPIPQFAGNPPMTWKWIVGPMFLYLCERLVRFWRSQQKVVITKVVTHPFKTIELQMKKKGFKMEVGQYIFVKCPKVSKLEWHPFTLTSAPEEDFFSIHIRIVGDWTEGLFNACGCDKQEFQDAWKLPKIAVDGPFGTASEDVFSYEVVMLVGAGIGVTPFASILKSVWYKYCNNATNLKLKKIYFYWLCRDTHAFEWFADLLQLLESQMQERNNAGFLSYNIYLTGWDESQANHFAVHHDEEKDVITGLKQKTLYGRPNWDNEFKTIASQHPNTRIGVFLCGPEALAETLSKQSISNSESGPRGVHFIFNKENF
Streptavidin (Streptomyces avidinii), sequence (P22629 whole entry, looked up): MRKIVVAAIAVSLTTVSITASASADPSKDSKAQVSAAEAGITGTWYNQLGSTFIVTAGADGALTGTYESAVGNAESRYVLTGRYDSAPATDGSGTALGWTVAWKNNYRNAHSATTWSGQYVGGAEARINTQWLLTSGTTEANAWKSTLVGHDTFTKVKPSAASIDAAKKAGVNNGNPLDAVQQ

On to `NC(=O)NCC#Cc1ccc2c(c1)[C@]1(C(=O)N2)[C@H](c2ccc(OCCO)cc2)N2[C@H](c3ccccc3)[C@H](c3ccccc3)OC(=O)[C@H]2[C@@H]1C(=O)N1CCN(c2ncccn2)CC1`, for which the composite z-score is 0.132 in assay [1]; -0.373 in [6]; 0.15 in [7]; 0.539 in assay [8]; 0.673 in assay [9]; 1.5 in assay [10]. The same compound showed a composite z-score in [12] of 0.538. For the same compound, the z-score is 0.342 (inactive) in assay [2]; -0.724 (inactive) in [3]; -0.491 (inactive) in assay [4]; -0.301 (inactive) in assay [5]; 0.811 (inactive) in assay [11]; 3.03 (inactive) in [13]. Also, the z-score in assay [14] was 1.1 (inactive); in [15] it was 0.454 (inactive); in assay [16], 0.516 (inactive); in assay [17], 0.0981; in [18], 1.75 (inactive); in assay [19] it was 1.48 (inactive). The z-score in assay [20] stood at 0.41.
`COc1ccc(C(=O)Nc2ccc(CN3C(=O)[C@]4(O[C@H](CCn5cc([C@H](O)c6ccccc6)nn5)[C@@H]([Si](C)(C)c5ccc(OC)cc5)[C@@H]4C)c4ccccc43)cc2)cc1`: the composite z-score in assay [1] was -0.0249; in assay [6], -0.19; in assay [7], -0.0044; in assay [8], 0.33; in assay [9], 0.223; in [10], 0.666. In [12], the composite z-score turned out to be 0.193. Also, the z-score was -6.51 (inactive) in assay [2]; -0.675 (inactive) in assay [3]; -0.375 (inactive) in assay [4]; -1.22 (inactive) in [5]; -0.372 (inactive) in assay [11]; 3.29 (inactive) in assay [13]. Moreover, the z-score is 1.02 (inactive) in assay [14]; 0.741 (inactive) in assay [15]; 1.26 (inactive) in [16]; 0.319 in assay [17]; 0.753 (inactive) in [18]; 0.206 (inactive) in assay [19]. For the same compound, the z-score in assay [20] stood at 2.27.
Consider `CC1CC/C=C\[C@H]2OC34C=CCN(c5ccc(Cl)cc5)C(=O)[C@H]3N(C(CO)C(C)C)C(=O)[C@]4(C)C2C(=O)O1` (stereo not given in full), for which the composite z-score is -0.293 in [1]; -1.17 in assay [6]; -0.128 in assay [7]; 1.3 in assay [8]; 1.45 in assay [9]; 0.14 in assay [10]. Besides, the composite z-score in [12] was 0.188. For the same compound, the z-score in assay [2] was 0.24 (inactive); in [3] it was 0.971 (inactive); in [4], 0.199 (inactive); in [5] it was -0.27 (inactive); in assay [11] it was -0.397 (inactive); in assay [13], 2.3 (inactive). For the same compound, the z-score is 0.798 (inactive) in [14]; 0.647 (inactive) in [15]; 0.647 (inactive) in [16]; -0.631 in [17]; 1.86 (inactive) in [18]; -0.264 (inactive) in assay [19]. Besides, in [20], the z-score was 2.39.
On to `CCN(CC)c1ccc(N2CC=CC34O[C@@H]5/C=C\CCCOC(=O)C5[C@H]3C(=O)N(CCCCCCO)[C@@H]4C2=O)cc1` (stereo not given in full), for which the composite z-score in assay [1] was -0.517; in assay [6], -0.41; in [7], -0.0762; in assay [8], -1.7; in [9], -1.59; in assay [10], 0.216. In [12], this compound gave a composite z-score of 0.135. In addition, the z-score in assay [2] was -0.0416 (inactive); in assay [3], 0.194 (inactive); in assay [4] it was 0.475 (inactive); in assay [5] it was 0.458 (inactive); in assay [11], 1.75 (inactive); in assay [13], 1.78 (inactive). The z-score in [14] is -0.475 (inactive); in assay [15] it was 0.625 (inactive); in assay [16], -0.354 (inactive); in assay [17], 1.66; in assay [18], 0.274 (inactive); in [19], 0.275 (inactive). The z-score in assay [20] amounted to 1.36.
`CCOC(=O)C1=CC[C@@H](c2ccccc2)N(S(=O)(=O)c2ccc(C)cc2)[C@H]1C=C(C)C`: the composite z-score in assay [1] is 0.367; in assay [6], 1.44; in [7] it was 0.246; in assay [8], 0.258; in assay [9] it was 1.46; in [10], 0.839. The compound also showed a composite z-score in [12] of 0.129. Also, the z-score is -4.76 (inactive) in assay [2]; 0.514 (inactive) in assay [3]; -0.378 (inactive) in [4]; 0.807 (inactive) in assay [5]; -0.179 (inactive) in [11]; 2.27 (inactive) in assay [13]. In addition, the z-score was 1.42 (inactive) in assay [14]; -0.627 (inactive) in [15]; 0.756 (inactive) in assay [16]; -0.459 in assay [17]; -0.0156 (inactive) in assay [18]; 1.39 (inactive) in assay [19]. Further, the z-score in [20] stood at 1.43.
